# Several values for one entry are separate records, joined by “and”; a condition that tells them apart may be missing. Equal values may be shown once. ± gives the standard deviation of the averaged measurements.
# Key:
# [1] = system: DLD1; experiment: cell viability (CellTiter-Glo) relative to plate median (fraction of plate median); higher = more viable cells; conditions: 5 µM; treatment time 24 h; reporter: 7TFP
# Outline: (§1)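 Luminescence, normalised well by well to the plate median, is tabulated as a mean of independent replicates. There were two replicates, run on colorectal cancer lines stably transduced with lentiviral TCF/Wnt firefly luciferase reporters and dosed with library compounds at a final 5 µM for 24 h. Readouts were firefly luciferase or CellTiterGlo on parallel plates.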
# [2] = system: HCT116; experiment: as above; conditions: 5 µM; treatment time 24 h; reporter: TCF4/Wnt
# Outline: as §1
# [3] = system: SW480; experiment: as above; conditions: 5 µM; treatment time 24 h; reporter: 7TFP
# Outline: as §1
# [4] = system: DLD1; experiment: TCF/Wnt firefly luciferase reporter signal relative to plate median (fraction of plate median); higher = higher Wnt reporter signal; conditions: 5 µM; treatment time 24 h; reporter: 7TFP
# Outline: as §1
# [5] = system: SW480; experiment: as above; conditions: 5 µM; treatment time 24 h; reporter: 7TFP
# Outline: as §1
Structure (SMILES),cell viability [1],cell viability [2],cell viability [3],TCF/Wnt firefly luciferase reporter signal [4],TCF/Wnt firefly luciferase reporter signal [5]
COc1cccc2c1CCC1CC(=O)CC[C@]21C (stereo not given in full),1.06 ± 0.014,1.02 ± 0.086,1.02 ± 0.035,0.972 ± 0.016,1.04 ± 0.17
CCc1ccc(CCOc2ccc(CC3SC(=O)NC3=O)cc2)nc1 (stereo not given),0.923 ± 0.048,0.904 ± 0.07,0.983 ± 0.096,1.015 ± 0.0071,1.07 ± 0.057
O=C([O-])c1ccccc1O.[Na+],1.06 ± 0.035,1.02 ± 0.077,1.07 ± 0.028,1.04 ± 0.09,1.02 ± 0.014
COc1cc(OC)c2ccc(=O)oc2c1,1.08 ± 0.057,0.999 ± 0.2,1.07,1.02 ± 0.084,1.01 ± 0.071
NC(=O)NC(=O)Cc1ccccc1,1.02 ± 0.014,1.16 ± 0.035,1.02 ± 0.037,1.12 ± 0.064,0.94 ± 0.08
O=C(OCC(O)CO)c1ccccc1Nc1ccnc2cc(Cl)ccc12 (stereo not given),0.984 ± 0.037,1.015 ± 0.0071,1.02 ± 0.021,0.954 ± 0.15,0.922 ± 0.044
O=C(O)CCCc1ccccc1,1.03 and 0.95,0.968 and 0.85,0.993 and 1,1.15 and 1.08,1.01 and 1.04
CCOC(=O)NNc1nncc2ccccc12,0.981 ± 0.07,1.01 ± 0.014,0.981 ± 0.056,0.85 ± 0.045,0.784 ± 0.069
CC(=O)Nc1nnc(S(N)(=O)=O)s1,0.981 ± 0.055,0.907 ± 0.11,0.989 ± 0.016,0.865 ± 0.044,1.09 ± 0.092
CCCSc1ccc2[nH]c(NC(=O)OC)nc2c1,0.966 ± 0.039,0.893 ± 0.17,0.986 ± 0.016,1.1 ± 0.028,1.04 ± 0.1
Oc1cccc(O)c1,1.02 ± 0.072,0.985 ± 0.013,1.01 ± 0.02,0.873 ± 0.074,1.02 ± 0.055
COc1c(O)cc2c(c1O)[C@@H]1O[C@H](CO)[C@@H](O)[C@H](O)[C@H]1OC2=O,0.966 ± 0.049,0.912 ± 0.039,1.02 ± 0.04,0.981 ± 0.14,1.09 ± 0.092
COC(=O)/C=C/c1ccc(O)c(O)c1 [Caffeic acid methylester],0.918 ± 0.079,0.987 ± 0.12,0.979 ± 0.072,1.02 ± 0.098,1.04 ± 0.087
O=C(O)CN(CC(=O)O)Cc1cc2c(cc1O)Oc1cc(O)c(CN(CC(=O)O)CC(=O)O)cc1C21OC(=O)c2ccccc21,0.965 ± 0.03,0.914 ± 0.089,0.96 ± 0.053,0.909 ± 0.13,0.895 ± 0.12
COc1ccc2c(c1)c(CC(=O)O)c(C)n2C(=O)c1ccc(Cl)cc1,1.01 ± 0.016,0.785 ± 0.33,1.03 ± 0.028,1.08 ± 0.014,1.1 ± 0.014
